Compound activity (PubChem)
Pf growth 48h: P. falciparum growth inhibition at 48 hours (one generation) | P. falciparum luciferase growth in erythrocytes, 48 h | Potency, µM (top dose mostly 28.7 µM), hits mostly inhibitors | hit rate 5.9% among 310,000
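Growth was read as firefly luciferase luminescence after a 48 h, 37 C, 5% CO2 exposure of compounds to reporter-bearing P. falciparum cultures (0.1% parasitemia, 2% hematocrit final) in Albumax-supplemented RPMI 1640.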
Pf growth 96h: inhibits malaria parasite growth, 96 h; hit rate 6.9% among 320,000; Potency, µM (titrated, usually from 28.7 µM), hits mostly inhibitors; P. falciparum luciferase reporter growth, 96 h
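Readout is luminescence from an integrated firefly luciferase in P. falciparum. Red cells, 2% hematocrit and 0.05% parasitemia final, were cultured with compound through two parasite generations (96 hours) at 37 C, 5% CO2.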
Sm TGR block: S. mansoni TGR enzyme inhibition; Q962Y6; purified TGR, DTNB reduction, TNB absorbance 405 nm; Potency, µM (highest dose often 114 µM), actives largely listed as inhibitors; hit rate 3% among 360,000; AID 485364; further: nearly all actives have a fitted effect of over 60% in size
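Kinetic colorimetric format: TGR-catalysed, NADPH-driven DTNB reduction monitored via TNB absorbance. Enzyme dispensed at 20 nM; compound exposure 15 min at room temperature before reaction start.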
AMA1-RON2 inh: inhibitors of Plasmodium falciparum AMA1-RON2 interaction; AID 720542; hit rate 0.2% among 360,000; AlphaScreen AMA1-biotinylated RON2 peptide binding; Potency, µM (top dose mostly 58.2 µM), hits mostly inhibitors; further: nearly all actives have a fitted effect of over 45% in size
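AMA1 (3D7) with his tag at 25 nM final met compounds first, then biotinylated RON2 peptide at 25 nM; detection used donor plus acceptor beads, 10 µg/mL apiece, read by AlphaScreen after 30 min at room temperature.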
NS1 inh: inhibitors of influenza NS1 protein function. Potency, µM (highest dose often 46.1 µM). hit rate 0.4% among 270,000. AID 2326; calls by dose curve; further: actives are rising curves; nearly all actives have a fitted effect of over 50% in size
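S. cerevisiae expressing influenza A NS1, grown in glucose, washed, then diluted 1:100 into pH 6.0 -URA galactose medium with 23 nl compound. Growth recovery read as OD600; NS1-free strain serves as control.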
Large screens that a line does not name were inactive. An excerpt weighted towards active compounds, which were near 11% of everything screened. Unless noted, the call rests on the fitted dose curve; in most records, active means well fitted curve in the direction sought with a large enough effect; inconclusive means small, poorly fitted or top-dose-only effect, or another doubt; inactive means no such curve, though single readings can be large; an effect the other way counts as inactive or inconclusive.

COc1ccccc1N1C(=O)CC(Nc2ccc(N3CCOCC3)cc2)C1=O (stereo not given)	Pf growth 48h inconclusive, Sm TGR block 20µM (no result: Pf growth 96h)
Cc1ccc(Cl)cc1Nc1nc(-c2sc(NC(=O)c3cccc(Cl)c3)nc2C)cs1	Pf growth 48h inconclusive, Pf growth 96h inconclusive (no result: AMA1-RON2 inh)
Cc1cc(C)n(C(=O)CNC(=O)c2ccccc2F)n1	none
CN1CCc2c(sc3c2C(=O)NC(c2ccc(C(C)(C)C)cc2)N3)C1 (stereo not given)	none (no result: Pf growth 48h, Pf growth 96h, AMA1-RON2 inh, NS1 inh)
Cc1cc(O)c(C(c2cccc(F)c2)N2CCN(c3ccccc3)CC2)c(=O)n1Cc1ccco1 (stereo not given)	Sm TGR block 3.16µM (no result: Pf growth 48h, Pf growth 96h, AMA1-RON2 inh, NS1 inh)
CC(CCc1ccccc1)NCC(O)c1ccc(O)c(C(N)=O)c1 (stereo not given)	Pf growth 48h 13µM, Pf growth 96h inconclusive
Cc1ccc(CN2CCNC(=O)C2CC(=O)NCC(F)(F)F)o1 (stereo not given)	Sm TGR block 40µM
CC(=O)Oc1oc(-c2ccccc2)nc1C=Nc1ccccc1	Sm TGR block 18µM
COC(=O)c1ccccc1C(=O)N1CCCC(CNC(=O)c2ccc(F)cc2)C1 (stereo not given)	none
CCCCn1c(N)c(N(CCOC)C(=O)c2cc3c(s2)CCC3)c(=O)[nH]c1=O	none (no result: NS1 inh)
COc1cccc2c1C1COC3C4CC(C(=O)O)C(C(C2)N13)N4C (stereo not given)	none (no result: Pf growth 48h, Pf growth 96h, Sm TGR block, NS1 inh)
CC(C)(C)OC(=O)NCc1ccc(CNC(=O)c2[nH]cnc2C(=O)NC2CCN(C(=O)OC(C)(C)C)CC2)cc1	Pf growth 48h 5.9µM, Pf growth 96h inconclusive (no result: NS1 inh)
COc1ccc(C(NC(=O)c2ccco2)c2ccc(OC)c(OC)c2)cc1 (stereo not given)	none (no result: Pf growth 96h)
COc1cccc(Cn2c3ccc(NC(=O)Cc4ccccc4C)cc3c(=O)n2C)c1	none (no result: Pf growth 48h, Pf growth 96h, Sm TGR block, NS1 inh)
COc1ccccc1N(CC(=O)NCCSc1ccccn1)S(=O)(=O)c1ccccc1	Pf growth 48h inconclusive
O=C1C(Cc2ccccc2)SC(=Nc2ccccc2)N1c1ccccc1 (stereo not given)	Pf growth 48h 13.1µM
CC1(C(=O)NS(=O)(=O)c2ccc(Br)cc2)CCN1C(=O)CCc1ccccc1 (stereo not given)	none (no result: Pf growth 48h, Pf growth 96h, Sm TGR block, NS1 inh)
Cc1ccc(CN2CCNC(=O)C2CC(=O)N(C)C(C2CC2)C2CC2)o1 (stereo not given)	Pf growth 96h 13µM, Sm TGR block 25µM
O=C(CCl)N1c2ccccc2CCc2ccccc21	Pf growth 48h 10µM, Pf growth 96h inconclusive, Sm TGR block 11µM (no result: AMA1-RON2 inh)
O[C@@H]1CN(Cc2ccccc2Cl)CC[C@H]1N1CCOCC1	none
C=CCn1cc(CN2CCC(C(=O)Nc3cccc(-c4cccc(F)c4)c3)CC2)c(C)n1	Pf growth 48h 15µM, Pf growth 96h inconclusive
CCOc1ccc(C(=O)NCc2nc3cccnc3n2Cc2ccc(F)cc2)cc1OCC	none (no result: Pf growth 48h, Pf growth 96h, AMA1-RON2 inh, NS1 inh)
CCOc1ccc(S(=O)(=O)N2CCCCC2)cc1NC(=O)CN1C(=O)NC(C)(c2ccccc2)C1=O (stereo not given)	Pf growth 48h inconclusive, Pf growth 96h inconclusive (no result: NS1 inh)
C=CCNc1nc(-c2sc(NC(=O)C(C)(C)C)nc2C)c(-n2cc(-c3ccccc3)nn2)s1	none (no result: Pf growth 48h, Pf growth 96h, Sm TGR block, NS1 inh)
CCOC(=S)SCc1cn2cccc(C)c2n1	none (no result: NS1 inh)
CCCc1c(O)nc(SCC(=O)NCc2ccco2)[nH]c1=O	none (no result: NS1 inh)
O=S(=O)(c1ccccc1)[C@@]1(c2ccccc2)C[C@@H]2ON=C(c3cccc(Br)c3)[C@@H]2C1	Pf growth 48h 12µM, Pf growth 96h inconclusive (no result: NS1 inh)
Cc1cn([C@@H](CCCCNC(=O)OC(C)(C)C)C(=O)NCCCCCCCCCCC(=O)N2CCN(C(=O)OC(C)(C)C)CC2)nn1	Pf growth 48h 2.62µM, Pf growth 96h 5.22µM (no result: NS1 inh)
O=C(NCCCN1CCOCC1)c1ccc(NS(=O)(=O)c2ccccc2)cc1	none
CCCCC(=O)Nc1ccc(NC(=O)c2ccco2)cn1	none
C[C@H](CN1c2ccccc2Sc2cccnc21)N(C)C	Pf growth 48h inconclusive, Pf growth 96h 6.01µM (no result: Sm TGR block, AMA1-RON2 inh, NS1 inh)
